AMA1-RON2 inh = AMA1-RON2 (P. falciparum) interaction inhibition | AlphaScreen AMA1-biotinylated RON2 peptide binding | Potency, µM (titrated, usually from 58.2 µM), without a hit: at the highest dose activity change, negative = inhibition, usual class: inhibitors | 360,000 compounds, 0.2% hits | AID 720542;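 also: 0% = vehicle wells and -100% = peptide control; nearly all actives have a fitted effect of over 45% in size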
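AMA1 (3D7) with his tag at 25 nM final met compounds first, then biotinylated RON2 peptide at 25 nM; detection used donor plus acceptor beads, 10 µg/mL apiece, read by AlphaScreen after 30 min at room temperature.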
Pf growth 48h = inhibits P. falciparum growth in the first generation, 48 h; Potency, µM (highest dose often 28.7 µM), for inactives: top-dose activity change, negative = inhibition, actives largely listed as inhibitors; AID 504832; 310,000 compounds, 5.9% hits; P. falciparum luciferase growth in erythrocytes, 48 h; also: % is scaled to controls: 0 for no effect and ±100 for the full control effect
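Cell-based growth assay: transgenic P. falciparum expressing firefly luciferase, cultured in red cells within RPMI 1640 containing 0.5% w/v Albumax, 24 mM bicarbonate and gentamycin. A drop in luciferase activity indicates inhibition.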
NS1 function inh = inhibitors of influenza NS1 protein function. Potency, µM (series often up to 46.1 µM), without a hit: at the highest dose activity, positive = more growth. 270,000 compounds, 0.4% hits; calls by dose curve; also: actives are rising curves; nearly all actives have a fitted effect of over 50% in size
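Recovery from NS1-induced slow growth read by OD600 in budding yeast switched to galactose assay medium (pH 6.0, -URA) at 1:100 dilution. Compound 23 nl per well; the matching strain lacking NS1 serves as control.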
SARS PLP yeast = blocks SARS-CoV papain-like protease in a yeast assay; S. cerevisiae expressing SARS-CoV PLpro, growth rescue; Potency, µM (top dose mostly 32.9 µM), for the others: at the highest dose activity, positive = growth rescue, most hits filed as activators; 330,000 compounds, 0.19% hits; calls by dose curve; also: 0% is about no effect; nearly all actives have a fitted effect of over 55% in size
Pf growth 96h = P. falciparum growth inhibition at 96 hour, primary screen for plastid delayed-death inhibitors. Potency, µM (top dose mostly 28.7 µM), without a hit: top-dose activity change, negative = inhibition, most hits filed as inhibitors. P. falciparum luciferase reporter growth, 96 h. AID 504834. 320,000 compounds, 6.9% hits; also: % is scaled to controls: 0 for no effect and ±100 for the full control effect
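Two parasite generations (96 h, 37 C, 5% CO2) of compound exposure in infected erythrocytes (0.05% parasitemia, 2% hematocrit). Luciferase-reporter P. falciparum; decreased luminescence indicates inhibited growth, aimed at apicoplast-acting delayed death.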
HCV inh = blocks hepatitis C virus; Huh7.5.1 HCVcc-Cre infection, luciferase reporter, 44 h; Potency, µM (highest dose often 41.8 µM), inactives show at the highest dose activity change, negative = inhibition, hits mostly inhibitors; 340,000 compounds, 3.4% hits; also: % is scaled to controls: 0 for no effect and ±100 for the full control effect
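Reporter virus HCVcc-Cre (~0.5 moi) infects cells exposed to compound; seeding density 1,000 cells/well with 4 h settling beforehand. Luminescence, 15 sec read, taken 44 h post-infection following a 15 min RT substrate incubation.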
The depositor's hits bear a star; ? = inconclusive; . = no result given; ! = repeats disagree; [ ] = remark or other dose. Rows were chosen to be rich in hits. Some 12% of all compounds tested hit in one or more screens of this group. Unless noted, calls follow the shape of the dose curve; as a rule, active = well fitted curve in the direction sought with a large enough effect; inconclusive = small, poorly fitted or top-dose-only effect, or another doubt; inactive = no such curve, though single readings can be large; an effect the other way counts as inactive or inconclusive. Potency is read from the fitted curve at half-maximal effect.

SMILES	AMA1-RON2 inh	Pf growth 48h	NS1 function inh	SARS PLP yeast	Pf growth 96h	HCV inh
Cc1ccc(C(=O)CC(C(=O)O)c2cn(CCC#N)c3ccccc23)cc1 (configuration not stated)	0%	.	?	6%	?	-8%
CN(C(=O)c1ccccc1C(=O)OCC(=O)c1ccc(Br)cc1)c1ccccc1	-21%	?	.	-4%	12µM*	-24%
O=S(=O)(c1ccc(Br)cc1)N1CCCN(Cc2ccccc2F)CC1	6%[11.6 µM]	40%	-22%	12%	6.6µM*	-4%
Cc1cc(C)c(NC(=O)CS(=O)CC(=O)NC2CCCc3ccccc32)c(C)c1 (configuration not stated)	?	-6%	1%	1%	10µM*	?
COc1ccc(N2CCN(S(=O)(=O)CCNC(=O)C3CCCCC3)CC2)cc1	-13%	8%	3%	3%	2%	8%
NS(=O)(=O)c1ccc(N=Cc2c(O)n(C3CCCCC3)c(=O)n(C3CCCCC3)c2=O)cc1	-5%	-24%	-31%	-15%	-18%	?
COCC(=O)N(Cc1cc2cccc(C)c2[nH]c1=O)c1ccccc1	-8%	-1%	9%	6%	14%	5%
COc1ccc(CN2CCN(C(=O)c3ccc(S(=O)(=O)NCc4ccco4)cc3)CC2)cc1F	-21%	?	.	3%	-29%	?
COc1ccc(C(=O)Nc2nnc(SCC(=O)Nc3ccc(NC(C)=O)cc3)s2)c(OC)c1	-5%	141%	-1%	2%	72%	-12%
Cc1ccsc1CNCC(O)c1ccccc1 (configuration not stated)	-13%	12µM*	6%	4%	-26%	20%
O=C1NCC(Nc2ccc(Br)cc2)C(=O)N1 (configuration not stated)	-1%	.	.	.	.	10%
Cc1ccc(-c2cc(C(=O)NCCCN3CCOCC3)c3ccccc3n2)cc1	-3%	?	.	2%	?	-4%
O=C(O)C(Cc1cn[nH]n1)=NO	11%	3%	10%	1%	23%	-18%
Cc1sc2ncnc(N3CCC(C(=O)NNC(=O)c4ccccc4Cl)CC3)c2c1C	37%	?	-11%	3%	8.3µM*	?
Oc1ccc2ccccc2c1/C=C\c1ccc2c(Br)cc(Br)c(O)c2n1	.	.	-43%	.	.	.
COCCN(C(=O)COC(=O)/C=C/c1ccc2c(c1)OCO2)c1c(N)n(Cc2ccccc2)c(=O)[nH]c1=O	8%	-4%	.	-4%	?	-24%
CCCc1cc(=O)oc2cc(C)cc(OC(C)C(=O)NCCN3CCOCC3)c12 (configuration not stated)	0%	10µM*	-9%	1%	9.3µM*	-11%
Cc1ccc(N2CCC(N3CCN(C4CCCCC4)C(CCO)C3)CC2)cc1 (configuration not stated)	0%	?	-1%	0%	23%	?
Cc1cccc(COCC(Cc2ccccc2)N2CCN(C(=O)c3ccc(Cl)c(Cl)c3)CCC2=O)c1 (configuration not stated)	-6%	?	29%	-13%	?	?
COc1ccccc1N1CCN(C(=O)C2CCCN(c3ncnc4c3nc3n4CCCCC3)C2)CC1 (configuration not stated)	5%	9.3µM*	-5%	20%	-20%	?
O=C(CC12CC3CC(CC(C3)C1)C2)NC(=S)N1CCCCC1	27%	-22%	6%	?	9.3µM*	12%
Cc1cc(C)cc(NC(=O)C2(c3ccccc3)CC2(Cl)Cl)c1 (configuration not stated)	3%	4.7µM*	-50%	-33%	2.3µM*	-13%
O=C(Nc1cccc(F)c1)C1CCCN(S(=O)(=O)c2ccc(-n3cnnn3)cc2)C1 (configuration not stated)	6%	-24%	1%	0%	29%	?
Cc1cc(C)cc(NS(=O)(=O)c2csc(C(N)=O)c2)c1	2%	5%[0.00184 µM]	-2%	-1%	?	-4%
CCOC(=O)c1c(NC(=O)CSc2nnc(Cc3ccccc3)o2)sc(C(C)=O)c1C	21%	-21%	10%	3%	.	?
SMILES	AMA1-RON2 inh	Pf growth 48h	NS1 function inh	SARS PLP yeast	Pf growth 96h	HCV inh
CCc1ccc(/C=N/NC(=O)c2cc(C3CC3)nc3ccccc23)s1	33%	.	7%	4%	?	8.9µM*
CCCCSc1nc2ccc(Nc3nc(N4CCOCC4)nc(N4CCOCC4)n3)cc2s1	-4%	?	?	4%	?	?
CCN(Cc1ccccc1)S(=O)(=O)c1ccc(C(=O)N(CCCN(C)C)c2nc3cc4c(cc3s2)OCO4)cc1	-22%	?	0%	-1%	?	?
Cc1ccccc1CN1CCN(S(=O)(=O)c2ccc(Cl)s2)CC1	-14%	13%	-26%	-6%	13µM*	.
Cc1cc(/C=C2\SC(=S)N(C)C2=O)c(C)n1-c1ccccc1O	-17%	.	.	.	.	7.1µM*
COc1cc(Br)cc(CN2CCN(C)CC2)c1O	23%	1%	-4%	5%	284%	1%
CN1C(=O)CC(N2CCN(CCN=CC3=C(O)CC(C)(C)CC3=O)CC2)C1=O (configuration not stated)	48%	-11%	-45%	1%	12µM*	18%
CCn1cc(CNC(=O)c2ccc(OC3CCN(Cc4ccccn4)CC3)cc2)cn1	54%	25%	-11%	3%	?	10µM*
Nc1c(C(=O)NCc2ccccc2)c2nc3ccccc3nc2n1-c1ccc2c(c1)OCO2	4%	-85%	18%	0%	?	-13%
COCCN1C(=O)CCC1(C)C(=O)Nc1c(C)cccc1C (configuration not stated)	23%	.	.	.	.	.
CC[C@]1(O)CC2CN(CCc3c([nH]c4ccccc34)[C@@](C(=O)OC)(c3cc4c(cc3OC)N(C)[C@H]3[C@@](O)(C(=O)OC)[C@H](OC(C)=O)[C@]5(CC)C=CCN6CC[C@]43[C@@H]65)C2)C1 (some centres not stated)	.	0.48µM*	.	.	0.85µM*	.
Cc1nonc1NC(=O)OC1CCCCC1	25%	?	-32%	-3%	1µM*	-4%
O=C(Cn1c2[n+](c3ccc(C(F)(F)F)cc31)CCCCC2)Nc1ccc(Br)cc1	10%	10µM*	-3%	3%	10µM*	6%
COc1ccc(C(=O)CN2C(=O)c3ccccc3S2(=O)=O)cc1	2%	7.4µM*	-3%	-1%	76%	2%
Nc1c(C(=O)OCC2CCCO2)c2nc3ccccc3nc2n1Cc1cccs1 (configuration not stated)	9%	?	?	-16%	3.7µM*	-27%
COc1ccc(CCN2C(=O)C(Oc3ccccc3C)C2c2ccc3c(c2)OCO3)cc1 (configuration not stated)	-2%	?	-3%	-12%	0.93µM*	?
CCN(CC)c1ccc(NC(=O)CN2C(=O)CC(C)(C)S(=O)(=O)c3ccccc32)c(C)c1	7%	?	-5%	0%	8.3µM*	8%
N[C@@H](Cc1ccnnc1)C(=O)O	.	.	6%	.	.	.

Screening data (PubChem BioAssay)
